The values that follow come from PubChem BioAssay (NCI).

Test systems include NCI-H23 lung; NCI-H226 lung; NCI-H322M lung; HOP-62 NSCLC; NCI-H460 lung; NCI-H522 lung; A549/ATCC NSCLC; 786-0 renal; COLO 205 colon; DU-145 prostate; K-562 leukemia; MALME-3M melanoma; MDA-MB-231 breast; SF-268 CNS; SF-295 CNS; SF-539 CNS; UACC-257 melanoma; M14 melanoma; HCT-15 colon; RXF 393 renal.
Common to all, as to assay: NCI-60 one-dose screen, 48 h (100 = growth as untreated, 0 = no growth, -100 = all killed)
Conditions in all cases: 10 µM unless noted

Compounds without any hit were thinned out: in the full panel of roughly 83,000, 20% have a hit.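 Plates (96-well) were seeded with cells, treated with compound at one concentration, and incubated for 48 hours before percent growth was determined.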 Unmarked numbers belong to inactive results. The source made the active and inactive calls. How the source made its calls: active means growth percent below 10; inactive means the rest.

With `O=C(/C(=N/O)S(=O)(=O)c1ccccc1)c1cccs1`, the growth with NCI-H23 lung was 94.2%; in the experiment with NCI-H226 lung, 102%; in the experiment on NCI-H322M lung, 111%; in the experiment with HOP-62 NSCLC it was 94.4%; in the experiment on NCI-H460 lung it was 102%; in the experiment with NCI-H522 lung it was 143%. The growth in the experiment with A549/ATCC NSCLC was 106%; in the experiment on 786-0 renal it was 99.8%; with COLO 205 colon, 104%; with DU-145 prostate, 115%; with K-562 leukemia, 93.1%; with MALME-3M melanoma it was 106%. Besides, the growth was 109% in the experiment on MDA-MB-231 breast; 106% in the experiment on SF-268 CNS; 104% with SF-295 CNS; 109% with SF-539 CNS; 106% in the experiment with UACC-257 melanoma; 105% with M14 melanoma. The growth in the experiment on HCT-15 colon is 105%.

For `CSc1nnc(C2=CC(=O)c3ccccc3C2=O)n1-c1ccccc1`, the growth in the experiment on NCI-H23 lung is 83.9%; in the experiment on NCI-H226 lung, 85.5%; with NCI-H322M lung, 91.1%; in the experiment on HOP-62 NSCLC it was 100%; in the experiment on NCI-H460 lung, 83.6%; with NCI-H522 lung, 64.5%. Moreover, the growth in the experiment on A549/ATCC NSCLC is 76.3%; with 786-0 renal, 95.2%; with COLO 205 colon it was 110%; in the experiment on DU-145 prostate it was 104%; with K-562 leukemia, -0.209% (active); in the experiment on MALME-3M melanoma, 84.9%. Besides, the growth was 93.2% in the experiment with MDA-MB-231 breast; 92% with SF-268 CNS; 85.8% with SF-295 CNS; 98.1% in the experiment with SF-539 CNS; 86.7% in the experiment on UACC-257 melanoma; 92% in the experiment on M14 melanoma. In addition, the growth with HCT-15 colon is 95.3%.

On to `O=C1NCC(Nc2ccc(Br)cc2Cl)C(=O)N1` (configuration not stated), for which the growth is 100% in the experiment on NCI-H23 lung; 109% in the experiment with NCI-H226 lung; 126% in the experiment with NCI-H322M lung; 113% in the experiment on HOP-62 NSCLC; 112% with NCI-H460 lung; 93% with NCI-H522 lung. Also, the growth with A549/ATCC NSCLC is 122%; in the experiment with 786-0 renal it was 103%; in the experiment on COLO 205 colon, 98%; with DU-145 prostate it was 119%; in the experiment on K-562 leukemia, 95.5%; in the experiment with MDA-MB-231 breast it was 104%. The growth in the experiment with RXF 393 renal is 112%; in the experiment with SF-268 CNS it was 105%; in the experiment on SF-295 CNS it was 118%; with SF-539 CNS, 98.9%; in the experiment with UACC-257 melanoma, 160%; with M14 melanoma, 93.8%. Besides, the growth in the experiment with HCT-15 colon is 107%.

As for `C[N+]1(CCC[N+]2(C)C[C@@H]3[C@H](C2)[C@@H]2C=C[C@H]3C2)CCOCC1` (some centres not stated), the growth in the experiment with NCI-H23 lung was 105%; in the experiment with NCI-H226 lung, 110%; with NCI-H322M lung, 106%; with HOP-62 NSCLC it was 94.3%; in the experiment on NCI-H460 lung, 116%; in the experiment on NCI-H522 lung, 106%. The growth is 111% in the experiment with A549/ATCC NSCLC; 109% in the experiment with 786-0 renal; 104% with COLO 205 colon; 140% in the experiment on DU-145 prostate; 110% in the experiment on K-562 leukemia; 104% with MDA-MB-231 breast. In addition, the growth was 121% in the experiment on RXF 393 renal; 115% with SF-268 CNS; 113% in the experiment on SF-295 CNS; 100% in the experiment on SF-539 CNS; 112% in the experiment on UACC-257 melanoma; 108% with M14 melanoma. Also, the growth in the experiment on HCT-15 colon was 91.4%.

For the molecule `CSc1ncc2ncn(C3OC(CO)C(O)C3O)c2n1` (configuration not stated), the growth was 137% in the experiment with NCI-H23 lung; 102% with NCI-H226 lung; 124% in the experiment with NCI-H322M lung; 119% in the experiment on HOP-62 NSCLC; 120% in the experiment with NCI-H460 lung; 119% in the experiment with NCI-H522 lung. For the same molecule, the growth was 108% with A549/ATCC NSCLC; 110% in the experiment on 786-0 renal; 142% with COLO 205 colon; 115% with DU-145 prostate; 104% with K-562 leukemia; 126% in the experiment with MALME-3M melanoma. Besides, the growth in the experiment with MDA-MB-231 breast is 108%; in the experiment with SF-268 CNS, 103%; in the experiment on SF-295 CNS, 107%; with SF-539 CNS, 114%; in the experiment with UACC-257 melanoma it was 126%; in the experiment on M14 melanoma, 107%. The growth with HCT-15 colon was 114%.

`COc1ccc(/C(=C2\O[C@@H]([C@H](O)CO)[C@H]3OC(C)(C)O[C@@H]23)c2cc(OC)c(OC)c(OC)c2)cc1O`: the growth in the experiment on NCI-H23 lung is 89.8%; with NCI-H226 lung, 110%; in the experiment with NCI-H322M lung it was 109%; in the experiment on HOP-62 NSCLC it was 88.4%; in the experiment with NCI-H460 lung it was 107%; in the experiment with NCI-H522 lung it was 57.5%. Moreover, the growth in the experiment with A549/ATCC NSCLC is 89.4%; with 786-0 renal it was 94.3%; in the experiment on COLO 205 colon, 126%; with DU-145 prostate, 87.1%; with K-562 leukemia, 12.6%; in the experiment with MALME-3M melanoma, 75.7%. Also, the growth is 97% in the experiment with MDA-MB-231 breast; 71.1% with SF-268 CNS; 92.5% with SF-295 CNS; 68.2% with SF-539 CNS; 97.9% with UACC-257 melanoma; 47.7% with M14 melanoma. Further, in the experiment with HCT-15 colon, the growth is 62.2%.

On to `COc1cc(C(=O)/C=C/c2cccnc2Nc2ccccc2)cc(OC)c1OC`, for which the growth in the experiment with NCI-H23 lung is -35.3% (active); with NCI-H226 lung, -96.2% (active); in the experiment on NCI-H322M lung, 7.04% (active); with HOP-62 NSCLC, -74.2% (active); in the experiment on NCI-H460 lung, -40.4% (active); with NCI-H522 lung, -68.7% (active). The growth was 2.67% (active) in the experiment on A549/ATCC NSCLC; -83.1% (active) with 786-0 renal; -87.5% (active) in the experiment on COLO 205 colon; -98.9% (active) with DU-145 prostate; -71.5% (active) in the experiment with MALME-3M melanoma; -61.1% (active) in the experiment on MDA-MB-231 breast. Moreover, the growth is -97.4% (active) in the experiment with RXF 393 renal; -81.1% (active) in the experiment on SF-268 CNS; 17.3% with SF-295 CNS; -54.8% (active) in the experiment on SF-539 CNS; -88.2% (active) with UACC-257 melanoma; -70% (active) in the experiment with M14 melanoma. The growth in the experiment with HCT-15 colon is -33.7% (active).

As for `COc1ccc(-c2c(N)noc2-c2cc(OC)c3c(c2)OCCO3)cc1`, the growth is 1.48% (active) in the experiment with NCI-H23 lung; -17.1% (active) in the experiment on NCI-H226 lung; 53% in the experiment on NCI-H322M lung; 23% in the experiment on HOP-62 NSCLC; 7.94% (active) in the experiment on NCI-H460 lung; 0.361% (active) in the experiment on NCI-H522 lung. Further, the growth in the experiment with A549/ATCC NSCLC is 21.3%; with 786-0 renal, 13.1%; with COLO 205 colon, -75.8% (active); in the experiment on DU-145 prostate, -17.2% (active); in the experiment with MALME-3M melanoma, 81.2%; in the experiment on MDA-MB-231 breast it was 27.5%. Also, the growth with RXF 393 renal was 39.2%; in the experiment on SF-268 CNS, 26.8%; with SF-295 CNS, 12.8%; in the experiment with SF-539 CNS, 4.21% (active); in the experiment on UACC-257 melanoma it was 72.6%; with M14 melanoma, -16.2% (active). In addition, in the experiment on HCT-15 colon, the growth is 15.7%.
